Experimental findings from PubChem BioAssay AID2328 (The Scripps Research Institute Molecular Screening Center, 2010) are described below.

The list shows a part of the results. Active and inactive are the calls of the source.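 The calls were made as follows: active = mean inhibition over triplicates above a set limit taken from the primary EBNA-1 screen (cut at about 37% in these data); inactive = the rest.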

Sequence of Lytic switch protein BZLF1 (Epstein-Barr virus (strain B95-8)) (P03206 whole entry, looked up): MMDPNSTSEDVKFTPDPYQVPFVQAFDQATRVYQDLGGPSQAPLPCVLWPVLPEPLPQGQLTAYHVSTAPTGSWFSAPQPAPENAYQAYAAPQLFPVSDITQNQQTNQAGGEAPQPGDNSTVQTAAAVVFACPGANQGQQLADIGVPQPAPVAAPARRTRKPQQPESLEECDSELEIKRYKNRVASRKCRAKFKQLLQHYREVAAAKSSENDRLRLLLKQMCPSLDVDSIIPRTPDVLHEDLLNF

The experiment concerns the target Lytic switch protein BZLF1 (Epstein-Barr virus (strain B95-8)) (UniProt P03206). The experiment is described as follows: EBV Zta DNA binding inhibitors, counter-screen for EBNA-1 inhibitor project, biochemical, fluorescence polarization, triplicate (AID 2328).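 Also: purified full length Zta protein with Cy5 labeled ZRE DNA probe; 0% = Zta with DMSO and 100% = wells lacking Zta protein; inhibitors lower polarization by freeing the labeled DNA probe.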 To be noted: Zta-ZRE DNA binding, Cy5 fluorescence polarization; at 11.1 µM; hits give high values. Background: A counterscreen serves to expose hits that act by an unwanted route or on another target.
For orientation: inhibition means the drop in the measured response relative to a control, in per cent. As for `N#Cc1ccc(N2Cc3ccccc3/C2=N/C(=O)Nc2ccc(Cl)cc2)cc1`, the inhibition was -9.43% (inactive).

As for `CCOc1cccc(NC(=O)Cn2nc(-c3ccc4c(c3)OCCO4)ccc2=O)c1`, the inhibition was -0.94% (inactive). For `CCc1nccn1S(=O)(=O)c1cccc([N+](=O)[O-])c1`, the inhibition is 0.63% (inactive). Turning to `CCOc1[nH]n(-c2ccc(Cl)cc2)c(=O)c1C=Nc1ccc(O)cc1`, the inhibition is 6.97% (inactive).

As for `COc1ccc(C(=O)CSc2nnc(NC(=O)C3CC(=O)N(c4cccc(OC)c4)C3)s2)cc1` (stereo unspecified), the inhibition was -0.54% (inactive). Next, `CCOc1cccc(SCc2noc(C(=O)NC(C)C)c2C(=O)O)c1`: 2.79% (inactive). Regarding `COC(=O)C1=CN(Cc2ccc(OC)cc2)C=C(C(=O)OC)C1c1ccc(O)c(OC)c1`, the inhibition was -0.26% (inactive). In the case of `Cc1ccc(O)c(/C=N/NC(=O)COc2ccc3c(C)cc(=O)oc3c2)c1` it was -17% (inactive). Next, `CCOc1ccc(OCC)c(NC(=O)C(NS(=O)(=O)c2ccc3c(c2)oc(=O)n3C)C(C)C)c1` (stereo unspecified): 22.3% (inactive). In the case of `O=C(COc1ccc(/C=N/NC(=O)c2ccc(O)cc2)cc1)Nc1ccc([N+](=O)[O-])cc1` it was 31.8% (inactive); in that of `CCOc1ccc(NC(=O)c2ccc(NC(=O)COC(=O)c3ccc(NC(=O)CC#N)cc3)cc2)cc1`, 6.56% (inactive); in that of `Cc1ccc(C(=O)NNC(=O)c2cc3cc4ccccc4nc3s2)cc1`, 7.01% (inactive). For `O=C(Nc1ccc2ccccc2c1)Nc1ccc2snnc2c1`, the inhibition is 1.17% (inactive).

With `COc1ccc(C(=O)Nc2cccc(NC(=O)c3ccc(OC)cc3OC)n2)c(OC)c1`, the inhibition is 7.79% (inactive).

Turning to `Cc1cccc(NC(=O)Cn2c(=O)n(Cc3ccccc3)c(=O)c3c(C)c(C)sc32)c1`, the inhibition was -8.61% (inactive). Next, `CCC(=O)Nc1ccc(C(=O)Nc2ccc3c(c2)C(=O)N(CC2CCCO2)C3=O)cc1` (stereo unspecified): -3.33% (inactive).

For the molecule `O=C(CCCn1c(SCC(=O)c2ccc(F)cc2)nc2ccccc2c1=O)NCc1ccco1`, the inhibition was 10.2% (inactive). Next, `Nc1nnc(SCC(=O)Nc2ccc3nc(SCC(=O)Nc4ccccc4)sc3c2)s1`: 8.16% (inactive). In the case of `O=C(Nc1cccc(NC(=O)c2ccc(Br)cc2)c1)c1ccccc1` it was 4.83% (inactive); in that of `Nc1ccc(S(=O)(=O)Nc2nccc(/C=C/c3ccc(Br)s3)n2)cc1`, -3.48% (inactive).

Consider `COc1ccc(C)cc1NC(=O)NCc1ccccn1`, for which the inhibition was -2.35% (inactive). Next, `COc1ccc(-c2nonc2NC(=O)c2oc3ccc(F)cc3c2C)cc1OC`: -0.1% (inactive); `COc1ccc(-c2ccc(Nc3ccc(S(=O)(=O)N4CCCC4)cc3)nn2)cc1OC`: -8.43% (inactive). In the case of `CCOc1ccc(C(=O)NC(=S)Nc2ccc(NC(=O)C(C)C)cc2)cc1[N+](=O)[O-]` it was -3.36% (inactive); in that of `COc1ccc(NC(=O)NCc2ccc3c(c2)OCO3)c(OC)c1`, -15.6% (inactive). As to `N#Cc1nc(N)nc(N(c2ccccc2)c2ccccc2)n1`, the inhibition is -3.66% (inactive). Next, `Cc1cccc(N(CC(=O)Nc2ccc(-c3nc4ccc(C)cc4s3)cc2)S(C)(=O)=O)c1`: 13.4% (inactive); `CCOC(=O)c1ccc(NC(=O)C2CC(=O)Nc3nc4ccccc4n32)cc1` (stereo unspecified): -17.7% (inactive); `CC(=O)Nc1ccc(S(=O)(=O)NCC(=O)OCc2cc(=O)oc3ccc4ccccc4c23)cc1`: 7.35% (inactive). For the molecule `COc1ccc(CNc2nc3c(c(=O)[nH]c(=O)n3C)n2Cc2ccccc2)cc1`, the inhibition is -15.5% (inactive). Next, `Cc1ccc(-c2nn(-c3ccccc3)cc2/C=C2\SC(=S)N(CCCCCC(=O)O)C2=O)o1`: 5.22% (inactive). In the case of `C/C(=N\N=C(N)N)c1ccc(Cl)cc1` it was 1.14% (inactive). Next, `Cc1[nH]n(C(N)=S)c(=O)c1N=Nc1ccc(Cl)cc1Cl`: -7.48% (inactive); `COC(=O)CSc1nc(C)c2ccc(OC)cc2n1`: -0.69% (inactive). Regarding `COc1ccc(CCNC(=S)N2CCN(S(=O)(=O)c3ccc(F)cc3)CC2)cc1`, the inhibition is -0.49% (inactive). Next, `CC(=O)c1c(C)[nH]c(C(=O)OCC(=O)Nc2sc3c(c2C#N)CCCC3)c1C`: 5.6% (inactive).
